These results are taken from PubChem BioAssay (NCI).

About 79,000 compounds went through this panel and 15% of them were active in at least one assay; those are over-represented in the sample as a whole. Unmarked numbers belong to inactive results. The source made the active and inactive calls. Cut-off read from the data, not from the text of the source: active = growth inhibition above about 70%; inactive = the rest.

This assay can be described thus: NCI Yeast Anticancer Drug Screen. Data for the rad14 strain (AID 159).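 Note: 0% = growth of vehicle-treated control cultures.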 The note with it: S. cerevisiae rad14 strain growth inhibition, active compounds read high. The protocol: Growth inhibition of yeast strains with defined genetic alterations is measured as a screen for potential anti-cancer activity. Selected strains with alterations in DNA damage repair or cell cycle control were exposed to compounds and growth inhibition was measured relative to vehicle treated controls. The strain used in this assay is rad14

Regarding `[O-]c1c2cc(-[n+]3c(-c4ccccc4)cc(-c4ccccc4)cc3-c3ccccc3)cc1COCCOCCOCCOCCOC2`, the growth inhibition (at 1.2 µM) was 1%; the growth inhibition (at 3.7 µM) is 1%; the growth inhibition (at 11.0 µM) was 1%; the growth inhibition (at 33.0 µM) was 9%; the growth inhibition (at 100.0 µM) is 81% (active).
With `Cc1ccc2oc(-c3cccc(N)c3)nc2c1`, the growth inhibition by setting is: (at 1.2 µM) 1%; (at 3.7 µM) 3%; (at 11.0 µM) 9%; (at 33.0 µM) 18%; (at 100.0 µM) 27%.
As to `CN(C)CCNC(=O)c1cccc2nc3c(ccc4ccccc43)nc12`, the growth inhibition is -2% (at 1.2 µM); 2% (at 3.7 µM); 14% (at 11.0 µM); 50% (at 33.0 µM); 99% (active) (at 100.0 µM).
Taken in the same sequence, the figures for `Nc1ccc2cc(Br)c3ccccc3c2c1` were -1%, 0%, 4%, 8% and 21%.
Taken in the same sequence, the figures for `Cc1cnccc1N=Nc1ccc(N(C)C)cc1` were -3%, -5%, 12%, 39% and 51%.
Taken in the same sequence, the figures for `COc1ccc(/C=C2\CCc3ccccc3C2=O)cc1OC` were -16%, -13%, -20%, 19% and 80% (active).
As for `Cc1nc2ccc(Br)cc2c(=O)n1-c1ccc(NC2OCC(O)C(O)C2O)cc1` (stereo not given), the growth inhibition (at 1.2 µM) is 4%; the growth inhibition (at 3.7 µM) is 5%; the growth inhibition (at 11.0 µM) was 14%; the growth inhibition (at 33.0 µM) is 32%; the growth inhibition (at 100.0 µM) was 79% (active).
Taken in the same sequence, the figures for `CN1CCN(c2ccc3nc(-c4ccc5nc(-c6ccc(O)cc6)[nH]c5c4)[nH]c3c2)CC1` were -16%, -16%, 97% (active), 97% (active) and 97% (active).
